Reference: PubChem BioAssay (NCI)
This is part of a sample that, as a whole, favours compounds with a hit. Of some 83,000 tested, about 20% had one in any assay.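 Single-dose data. Exposure time 48 hours. Values below 10 considered active.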 The source made the active and inactive calls.

How the values were obtained:
Assay in all cases: NCI-60 one-dose screen, 48 h (100 = growth as untreated, 0 = no growth, -100 = all killed)
Settings in all cases: 10 µM unless noted
SR leukemia = system: SR leukemia
RPMI-8226 leukemia = system: RPMI-8226 leukemia
OVCAR-8 ovarian = system: OVCAR-8 ovarian
OVCAR-5 ovarian = system: OVCAR-5 ovarian
OVCAR-4 ovarian = system: OVCAR-4 ovarian
SK-OV-3 ovarian = system: SK-OV-3 ovarian
IGROV1 ovarian = system: IGROV1 ovarian
OVCAR-3 ovarian = system: OVCAR-3 ovarian
HS 578T breast = system: HS 578T breast
NCI/ADR-RES ovarian = system: NCI/ADR-RES ovarian

Measured: growth

CC1=C(C#N)C(=O)NC(C)C1 (stereo not given)
inactive: SR leukemia 110% | RPMI-8226 leukemia 105% | OVCAR-8 ovarian 102% | OVCAR-5 ovarian 95.5% | OVCAR-4 ovarian 110% | SK-OV-3 ovarian 103% | IGROV1 ovarian 105% | OVCAR-3 ovarian 103% | HS 578T breast 97.2% | NCI/ADR-RES ovarian 102%

CC(C)CSc1nc(NN)c(C#N)c(-c2ccccc2)n1
inactive: SR leukemia 109% | RPMI-8226 leukemia 100% | OVCAR-8 ovarian 105% | OVCAR-5 ovarian 104% | OVCAR-4 ovarian 86.9% | SK-OV-3 ovarian 100% | IGROV1 ovarian 103% | OVCAR-3 ovarian 91% | HS 578T breast 95.7% | NCI/ADR-RES ovarian 92.3%

COc1cc2c(cc1OCCCN1CCN(CCCn3c4ccccc4c4ccccc43)CC1)N=C[C@@H]1CCCN1C2=O
active: SR leukemia -34.7% | RPMI-8226 leukemia -57.4% | OVCAR-8 ovarian -6.46% | OVCAR-5 ovarian 3.88% | OVCAR-4 ovarian -39.5% | SK-OV-3 ovarian -80.5% | IGROV1 ovarian -64.6% | OVCAR-3 ovarian -91.1% | HS 578T breast -54.5% | NCI/ADR-RES ovarian 1.66%

CC(=O)Nc1nc(N)nc(NC(C)=O)c1N=O
inactive: SR leukemia 100% | RPMI-8226 leukemia 118% | OVCAR-8 ovarian 109% | OVCAR-5 ovarian 108% | OVCAR-4 ovarian 127% | SK-OV-3 ovarian 103% | IGROV1 ovarian 131% | OVCAR-3 ovarian 99.7% | HS 578T breast 104% | NCI/ADR-RES ovarian 97.2%

OCCCCCCNc1ncnc2cc(Cl)ccc12
inactive: SR leukemia 64.8% | RPMI-8226 leukemia 83.6% | OVCAR-8 ovarian 94.1% | OVCAR-5 ovarian 119% | OVCAR-4 ovarian 76.2% | SK-OV-3 ovarian 81.3% | IGROV1 ovarian 112% | OVCAR-3 ovarian 92.4% | HS 578T breast 105% | NCI/ADR-RES ovarian 95.7%

Cc1nc2cncc(C#Cc3cncc(C(=O)Nc4ccc(CN5CCN(C)CC5)c(C(F)(F)F)c4)c3)c2nc1C
inactive: SR leukemia 19.7% | OVCAR-8 ovarian 24.6% | OVCAR-5 ovarian 10.5% | OVCAR-4 ovarian 13.7% | OVCAR-3 ovarian 25.9% | NCI/ADR-RES ovarian 18.5%
active: RPMI-8226 leukemia 8.79% | SK-OV-3 ovarian -26.8% | IGROV1 ovarian -5.34% | HS 578T breast -9.83%

Cc1csc(NC(c2ccccc2)c2c(C)nc3ccccn23)n1 (stereo not given)
inactive: SR leukemia 94.9% | RPMI-8226 leukemia 79.2% | OVCAR-8 ovarian 102% | OVCAR-5 ovarian 101% | OVCAR-4 ovarian 104% | SK-OV-3 ovarian 97.3% | IGROV1 ovarian 108% | OVCAR-3 ovarian 110% | HS 578T breast 95.5% | NCI/ADR-RES ovarian 99%

O=[N+]([O-])c1cccc(-c2nc3sccn3c2-c2ccnc(NCCCNS(=O)(=O)c3ccc(Cl)cc3)n2)c1
inactive: SR leukemia 60.7% | RPMI-8226 leukemia 16.2% | OVCAR-8 ovarian 20% | OVCAR-5 ovarian 112% | OVCAR-4 ovarian 17.5% | SK-OV-3 ovarian 96.5% | IGROV1 ovarian 43.3% | OVCAR-3 ovarian 44.5% | HS 578T breast 81.2% | NCI/ADR-RES ovarian 12.6%

CCOC(=O)NNC(=S)Nc1ccccc1
inactive: SR leukemia 110% | RPMI-8226 leukemia 105% | OVCAR-8 ovarian 102% | OVCAR-5 ovarian 116% | OVCAR-4 ovarian 100% | SK-OV-3 ovarian 111% | IGROV1 ovarian 107% | OVCAR-3 ovarian 116% | HS 578T breast 103% | NCI/ADR-RES ovarian 106%

CC(C)(C)n1cc(-c2ccnc(NCCCNS(=O)(=O)c3cccc(F)c3)c2)c(-c2cccc(O)c2)n1
inactive: SR leukemia 16.4% | RPMI-8226 leukemia 17.5% | OVCAR-8 ovarian 57.5% | OVCAR-5 ovarian 68.2% | OVCAR-4 ovarian 57.8% | SK-OV-3 ovarian 89.2% | IGROV1 ovarian 58.8% | OVCAR-3 ovarian 65.7% | HS 578T breast 58.2% | NCI/ADR-RES ovarian 62%

CCCCCCCCCCCCNC(=O)[C@H]1CSC(c2cc(Br)cs2)N1 (stereo not given in full)
inactive: RPMI-8226 leukemia 37.7%
active: SR leukemia -31.3% | OVCAR-8 ovarian -64.8% | OVCAR-5 ovarian 9.52% | OVCAR-4 ovarian -72.4% | SK-OV-3 ovarian -42.5% | IGROV1 ovarian -54.1% | OVCAR-3 ovarian -50.8% | HS 578T breast -41.2% | NCI/ADR-RES ovarian -22.3%

O=[N+]([O-])c1cnc(Sc2ccncn2)s1
active: SR leukemia -69.7% | RPMI-8226 leukemia -64.1% | IGROV1 ovarian -80.7% | OVCAR-3 ovarian -95.5%
inactive: OVCAR-8 ovarian 73.3% | OVCAR-5 ovarian 94.1% | OVCAR-4 ovarian 53.9% | SK-OV-3 ovarian 114% | HS 578T breast 58% | NCI/ADR-RES ovarian 67%

O=C(Nc1ccc(Cl)c(Cl)c1)NS(=O)(=O)c1cnccc1Oc1ccc(F)cc1
active: RPMI-8226 leukemia -40.7% | OVCAR-3 ovarian 8.22%
inactive: SR leukemia 51.2% | OVCAR-8 ovarian 55.4% | OVCAR-5 ovarian 82.7% | OVCAR-4 ovarian 52% | SK-OV-3 ovarian 88.7% | IGROV1 ovarian 71.7% | HS 578T breast 86% | NCI/ADR-RES ovarian 53.3%

CCN(CC)c1ccc(N=O)cc1
inactive: SR leukemia 26.5% | RPMI-8226 leukemia 91.3% | OVCAR-8 ovarian 55.4% | OVCAR-5 ovarian 103% | OVCAR-4 ovarian 66.7% | SK-OV-3 ovarian 96% | IGROV1 ovarian 15% | OVCAR-3 ovarian 28.5% | HS 578T breast 93% | NCI/ADR-RES ovarian 52%

Cn1cc(-c2cnc3ccc(NC(=O)Nc4ccc(F)c(Br)c4)cc3n2)cn1
inactive: SR leukemia 34% | OVCAR-5 ovarian 51.2% | OVCAR-4 ovarian 10.7% | SK-OV-3 ovarian 44.7% | IGROV1 ovarian 32.8% | OVCAR-3 ovarian 28.2% | HS 578T breast 37.4% | NCI/ADR-RES ovarian 12.4%
active: RPMI-8226 leukemia -34.1% | OVCAR-8 ovarian 7.83%

CC(=O)Oc1csc(N(C(C)=O)c2cccc(C(F)(F)F)c2)n1
inactive: SR leukemia 107% | RPMI-8226 leukemia 75.8% | OVCAR-8 ovarian 94.1% | OVCAR-5 ovarian 96.2% | OVCAR-4 ovarian 89.4% | SK-OV-3 ovarian 99.6% | IGROV1 ovarian 98.4% | OVCAR-3 ovarian 103% | HS 578T breast 93% | NCI/ADR-RES ovarian 104%

O=[N+]([O-])c1ccc(Sc2ncccn2)c([N+](=O)[O-])c1
active: SR leukemia -20.3% | RPMI-8226 leukemia -29.3% | IGROV1 ovarian -9.02% | OVCAR-3 ovarian 7.76%
inactive: OVCAR-8 ovarian 65.8% | OVCAR-5 ovarian 81.1% | OVCAR-4 ovarian 51.8% | SK-OV-3 ovarian 95.2% | HS 578T breast 88.6% | NCI/ADR-RES ovarian 53.8%

NC1=C(/C(N)=N/O)C(c2ccccc2)c2ccc3ccccc3c2O1 (stereo not given)
active: OVCAR-3 ovarian -3.21% | NCI/ADR-RES ovarian -1.33%
inactive: SR leukemia 34.9% | RPMI-8226 leukemia 19.1% | OVCAR-8 ovarian 17.2% | OVCAR-5 ovarian 29.6% | OVCAR-4 ovarian 47.5% | SK-OV-3 ovarian 55.2% | IGROV1 ovarian 29% | HS 578T breast 13.4%

COc1ccc(/C=N\NC(=O)CN2CCN(c3cc4c(cc3F)c(=O)c(C(=O)N/N=C/c3ccc(OC)c(OC)c3)cn4C3CC3)CC2)cc1OC
inactive: OVCAR-8 ovarian 13.3% | OVCAR-5 ovarian 26.4% | SK-OV-3 ovarian 17.1% | NCI/ADR-RES ovarian 100%
active: SR leukemia 3.52% | RPMI-8226 leukemia 4.84% | OVCAR-4 ovarian -2.98% | IGROV1 ovarian 4.1% | OVCAR-3 ovarian -5.57% | HS 578T breast -4.8%

CCCCOc1ccc(/C=C2/SC(N3CCOCC3)=NC2=O)cc1OCC
active: SK-OV-3 ovarian -16.1%
inactive: SR leukemia 89.5% | RPMI-8226 leukemia 95.6% | OVCAR-8 ovarian 103% | OVCAR-5 ovarian 88.3% | OVCAR-4 ovarian 87.6% | IGROV1 ovarian 89% | OVCAR-3 ovarian 115% | HS 578T breast 104% | NCI/ADR-RES ovarian 94.5%

CCCCCCCCCCCCNC(=O)[C@H]1CSC(c2cc3ccccc3s2)N1 (stereo not given in full)
active: SR leukemia -34.6% | OVCAR-8 ovarian -32.9% | OVCAR-4 ovarian -68.5% | SK-OV-3 ovarian -30.1% | IGROV1 ovarian -63.2% | OVCAR-3 ovarian -61.3% | HS 578T breast -41.4% | NCI/ADR-RES ovarian -18.1%
inactive: RPMI-8226 leukemia 18.7% | OVCAR-5 ovarian 20.5%

C/C=C/C1=CN2C(=O)c3cc(OC4OC(C)C(NC)C(C)(O)C4O)c(C)cc3N=C[C@@H]2C1 (stereo not given in full)
inactive: OVCAR-8 ovarian 12.2%
active: SR leukemia -11.8% | RPMI-8226 leukemia 4.62% | OVCAR-5 ovarian 9.87% | OVCAR-4 ovarian 6.47% | SK-OV-3 ovarian 3.83% | IGROV1 ovarian -8.52% | OVCAR-3 ovarian 0.104% | HS 578T breast -7.59% | NCI/ADR-RES ovarian -7.51%

COc1cc(-c2nc(N=Nc3c(O)[nH]c4ccc(Br)cc34)[nH]c(=O)c2C#N)cc(OC)c1OC
inactive: SR leukemia 88.2% | RPMI-8226 leukemia 98.2% | OVCAR-8 ovarian 93.5% | OVCAR-5 ovarian 101% | OVCAR-4 ovarian 101% | SK-OV-3 ovarian 108% | IGROV1 ovarian 101% | OVCAR-3 ovarian 102% | HS 578T breast 93.8% | NCI/ADR-RES ovarian 102%

CN1C=CN(Cc2ccc(-c3ccccn3)nc2)[CH-]1.CN1C=CN(Cc2ccc(-c3ccccn3)nc2)[CH-]1.[Au+3]
inactive: SR leukemia 16.8% | RPMI-8226 leukemia 18.1% | OVCAR-8 ovarian 13.3% | OVCAR-5 ovarian 50.3% | SK-OV-3 ovarian 75.4% | OVCAR-3 ovarian 32.3% | HS 578T breast 79.2% | NCI/ADR-RES ovarian 101%
active: OVCAR-4 ovarian 6.08% | IGROV1 ovarian 3.06%

Cn1c2ccc(Br)cc2c2c3c(c4c5ccccc5[nH]c4c21)C(=O)N(O)C3=O
active: SR leukemia 0.179% | RPMI-8226 leukemia -29.5% | OVCAR-8 ovarian -27.2% | OVCAR-5 ovarian -6.8% | OVCAR-4 ovarian 3.5% | SK-OV-3 ovarian -84.2% | IGROV1 ovarian -79.4% | OVCAR-3 ovarian -86.2% | HS 578T breast 1.47%
inactive: NCI/ADR-RES ovarian 26.3%

COc1cc(Cn2cc3c(c2)-c2oncc2CC3)cc(OC)c1OC
active: SK-OV-3 ovarian -5.27% | IGROV1 ovarian 1.48% | OVCAR-3 ovarian -40.5% | HS 578T breast 7.08% | NCI/ADR-RES ovarian -13.9%
inactive: SR leukemia 11.3% | RPMI-8226 leukemia 22.8% | OVCAR-8 ovarian 16.6% | OVCAR-5 ovarian 41.2% | OVCAR-4 ovarian 48%

CC1(c2ccc(Cl)cc2)OC(=O)CC(=O)O1
inactive: SR leukemia 78.5% | RPMI-8226 leukemia 102% | OVCAR-8 ovarian 105% | OVCAR-5 ovarian 103% | SK-OV-3 ovarian 106% | IGROV1 ovarian 108% | OVCAR-3 ovarian 104% | HS 578T breast 105% | NCI/ADR-RES ovarian 106%
active: OVCAR-4 ovarian -2.18%

CN1C(=O)N(C)C2C1NN=c1s/c(=C\c3cccnc3)c(=O)n12 (stereo not given)
inactive: SR leukemia 27.3% | RPMI-8226 leukemia 95.4% | OVCAR-8 ovarian 93.2% | OVCAR-5 ovarian 93% | OVCAR-4 ovarian 93.6% | SK-OV-3 ovarian 85% | IGROV1 ovarian 80.8% | OVCAR-3 ovarian 65.6% | HS 578T breast 84.8% | NCI/ADR-RES ovarian 78.5%
